From PubChem BioAssay come the findings set out here.

SMILES strings stand for the structures. Active and inactive are the calls of the source.

Test [1] in a line: compounds binding Alexa647 anti-His antibody – biochemical, small-molecule microarray, 635 nm fluorescence, artefact control for SMM control protein annotation, primary screen (AID 1128).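 Further: score merges feature fluorescence with signal-to-noise for each printed compound spot.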 Particulars: higher = more signal.
The test system of test [2] is Human papillomavirus type 1a E7 protein (residues 1-88). Briefly: HPV1a E7 small-molecule binders, primary screen, biochemical, small-molecule microarray, residues 1-88, 635 nm (AID 1129). To be noted: small-molecule microarray binding, fluorescence 635 nm; higher = more signal.
Test [3] addresses Focal adhesion kinase 1 (Homo sapiens) (UniProt Q05397). Description: PTK2 protein binding on printed compound slides – biochemical, small-molecule microarray, 635/667 nm fluorescence, BSA, DTT, primary screen (AID 1130).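 Further: composite of spot emission at 667 nm and signal to noise over triplicate slides.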 To be noted: 635 nm fluorescence, higher = more signal.
Test [4] has as its system Fibrinogen (Alexa647-labelled). Description: Alexa647-fibrinogen binding to printed small molecules – biochemical, small-molecule microarray, 635/667 nm fluorescence, artefact control for SMM control-protein annotation, profiling panel (AID 1131).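 Further: z-score merges 667 nm fluorescence with per-spot signal-to-noise over triplicate slides.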 Particulars: fibrinogen-A647 binding fluorescence, higher = more signal.
For test [5], the target named is Follistatin (Homo sapiens) (UniProt P19883). Description: FST protein binding to printed compounds – biochemical, small-molecule microarray, 635/667 nm fluorescence, primary screen (AID 1132). To be noted: 635 nm fluorescence, higher = more signal.
Test [6] deals with Fibroblast growth factor 2 (Homo sapiens) (UniProt P09038). Description: basic fibroblast growth factor binding to printed compounds – biochemical, small-molecule microarray, 635/667 nm fluorescence, primary screen (AID 1133). To be noted: FGF2, fluorescence 635/667, higher = more signal.
The nature of test [7]: JC-1 mitochondrial potential readout, lung cancer cells – cell-based, A549, JC-1 fluorescence, basal, 24 h, 100 nL, profiling panel (AID 1138).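 Further: A549 lung adenocarcinoma cells under basal conditions with no added stimulus; test concentration not given here.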 Particulars: higher = more signal.
For test [8], the system named is Lefty1. Description: Lefty1 protein binding to printed compounds – biochemical, small-molecule microarray, 635/667 nm fluorescence, primary screen (AID 1139). To be noted: fluorescence 635/667, higher = more signal.
Test [9] deals with wheat germ agglutinin (Triticum aestivum), Alexa647-labelled. Description: Alexa647-WGA lectin binding to printed small molecules – biochemical, small-molecule microarray, 635/667 nm fluorescence, artefact control for SMM control-protein annotation, profiling panel (AID 1140).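 Further: score merges 667 nm feature emission with signal to noise over triplicate slides.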 To be noted: WGA-A647 binding, 635 nm fluorescence, higher = more signal.
Test [10] deals with Luciferin 4-monooxygenase (Photinus pyralis) (UniProt P08659). Briefly: inhibition of purified Photinus pyralis luciferase – biochemical, luminescence, purified enzyme, 2006 set, primary screen (AID 1141).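 Further: cell-free assay with purified firefly luciferase at 100 ng per well in PBS; test concentration not given here.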 To be noted: purified firefly luciferase, SteadyGlo luminescence, 30 min; higher = more signal, called active from +8 up or from −8 down.
Luciferin 4-monooxygenase (Photinus pyralis), sequence (P08659 whole entry, looked up): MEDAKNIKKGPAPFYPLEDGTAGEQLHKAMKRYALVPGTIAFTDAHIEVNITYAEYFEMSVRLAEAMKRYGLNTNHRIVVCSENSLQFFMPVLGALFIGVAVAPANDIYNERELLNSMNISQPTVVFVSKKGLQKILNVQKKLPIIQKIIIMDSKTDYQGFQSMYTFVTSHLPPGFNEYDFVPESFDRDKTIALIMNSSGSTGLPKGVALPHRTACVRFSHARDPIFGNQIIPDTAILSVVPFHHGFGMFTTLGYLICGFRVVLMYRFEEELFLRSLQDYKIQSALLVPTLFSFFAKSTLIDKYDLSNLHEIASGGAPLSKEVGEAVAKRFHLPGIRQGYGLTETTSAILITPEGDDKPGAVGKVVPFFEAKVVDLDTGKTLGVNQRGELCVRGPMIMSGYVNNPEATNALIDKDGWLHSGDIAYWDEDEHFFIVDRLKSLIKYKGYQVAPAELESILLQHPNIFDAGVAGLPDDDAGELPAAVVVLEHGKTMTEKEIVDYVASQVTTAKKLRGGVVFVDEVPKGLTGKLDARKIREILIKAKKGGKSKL

Follistatin (Homo sapiens), sequence (P19883 whole entry, looked up): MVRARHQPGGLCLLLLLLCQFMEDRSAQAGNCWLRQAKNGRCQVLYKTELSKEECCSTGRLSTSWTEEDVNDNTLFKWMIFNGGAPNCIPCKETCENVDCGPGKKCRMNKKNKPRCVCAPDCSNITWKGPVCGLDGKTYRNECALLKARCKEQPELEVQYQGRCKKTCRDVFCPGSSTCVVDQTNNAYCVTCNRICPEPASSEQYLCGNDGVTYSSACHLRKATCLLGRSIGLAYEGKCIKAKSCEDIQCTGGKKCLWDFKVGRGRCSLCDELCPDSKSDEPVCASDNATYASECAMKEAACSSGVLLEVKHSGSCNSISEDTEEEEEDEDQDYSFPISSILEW
Fibroblast growth factor 2 (Homo sapiens), sequence (P09038 whole entry, looked up): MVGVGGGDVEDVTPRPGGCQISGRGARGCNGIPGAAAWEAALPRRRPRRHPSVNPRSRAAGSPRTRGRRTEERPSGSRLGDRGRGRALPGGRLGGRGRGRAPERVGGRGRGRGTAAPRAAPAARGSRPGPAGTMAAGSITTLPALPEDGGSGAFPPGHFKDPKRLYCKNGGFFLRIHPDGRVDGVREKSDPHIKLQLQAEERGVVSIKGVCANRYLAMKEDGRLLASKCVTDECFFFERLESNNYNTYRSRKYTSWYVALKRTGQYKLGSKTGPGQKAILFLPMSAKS
Focal adhesion kinase 1 (Homo sapiens), sequence (Q05397 whole entry, looked up): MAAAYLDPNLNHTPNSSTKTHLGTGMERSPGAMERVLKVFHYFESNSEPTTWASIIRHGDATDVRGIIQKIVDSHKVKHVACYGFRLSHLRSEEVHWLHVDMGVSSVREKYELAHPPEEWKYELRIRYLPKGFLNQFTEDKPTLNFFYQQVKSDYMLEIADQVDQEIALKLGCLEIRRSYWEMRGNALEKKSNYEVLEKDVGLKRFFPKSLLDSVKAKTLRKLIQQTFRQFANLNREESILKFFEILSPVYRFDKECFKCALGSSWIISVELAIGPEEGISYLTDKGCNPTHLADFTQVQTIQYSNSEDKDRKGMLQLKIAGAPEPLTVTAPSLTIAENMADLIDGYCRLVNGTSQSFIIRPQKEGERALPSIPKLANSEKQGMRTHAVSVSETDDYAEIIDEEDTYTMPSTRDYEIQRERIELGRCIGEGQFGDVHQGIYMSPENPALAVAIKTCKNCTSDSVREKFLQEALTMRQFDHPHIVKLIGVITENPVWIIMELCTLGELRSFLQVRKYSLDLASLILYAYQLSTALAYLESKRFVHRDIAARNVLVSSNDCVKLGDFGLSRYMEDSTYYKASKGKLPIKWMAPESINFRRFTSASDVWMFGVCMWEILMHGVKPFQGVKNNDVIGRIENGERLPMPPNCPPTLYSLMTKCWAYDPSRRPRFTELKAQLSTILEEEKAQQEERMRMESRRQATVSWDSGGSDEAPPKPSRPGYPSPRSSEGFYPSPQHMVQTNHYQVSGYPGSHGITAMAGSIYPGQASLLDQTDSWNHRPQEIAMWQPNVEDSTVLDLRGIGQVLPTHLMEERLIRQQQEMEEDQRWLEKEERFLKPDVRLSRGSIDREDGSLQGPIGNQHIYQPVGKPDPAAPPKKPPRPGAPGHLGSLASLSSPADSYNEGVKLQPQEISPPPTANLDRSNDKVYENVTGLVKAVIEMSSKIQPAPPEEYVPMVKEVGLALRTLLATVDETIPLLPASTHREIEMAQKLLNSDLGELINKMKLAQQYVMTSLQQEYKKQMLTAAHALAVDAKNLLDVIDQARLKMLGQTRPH

In the case of `CN1C=C(C(=O)OCCS(C)(=O)=O)C(C(=O)OCCS(C)(=O)=O)=CC(CCCO)=CC1c1ccc(CN2CCCC2)cc1` (stereo not given), the composite z-score in [1] is 1.29; in [2] it was 1.26; in test [3], 0.666; in test [4] it was 0.894; in test [5] it was 1.06; in test [6], 0.546. Further, the composite z-score was 1.23 in [8] and 0.837 in test [9]. Further, the z-score is 3.43 in [7] and -2.16 (inactive) in [10].
With `[N-]=[N+]=NCc1ccccc1C[C@@]1(C(=O)O)N=C(c2ccc(OCCCO)cc2)O[C@@H]1c1ccccc1CN=[N+]=[N-]`, the composite z-score was 0.705 in [1]; 1.17 in [2]; -0.0333 in [3]; 0.989 in test [4]; 1.02 in [5]; 0.679 in [6]. Besides, the composite z-score in [8] was determined as 0.594; in test [9] it was 0.51. In addition, the results for the z-score in test [7] and in test [10] were -0.253 and -0.593 (inactive), respectively.
`COC(=O)[C@@H]1N=C(c2ccc(OCCCO)cc2)O[C@@H]1c1ccccc1CN=[N+]=[N-]`: the composite z-score was -0.125 in [1]; 0.943 in test [2]; 0.841 in test [3]; 0.38 in test [4]; 0.233 in test [5]; -0.633 in test [6]. Besides, the composite z-score was -0.119 in test [8] and 0.939 in test [9]. Also, the values for the z-score in test [7] and in test [10] were 0.22 and -0.0813 (inactive), respectively.
Turning to `C=CCC(OC(C)=O)[C@@H]1[C@@H](N(Cc2cccc3ccccc23)C(=O)c2cccc3ccccc23)c2cc(OCCCO)ccc2N1C(=O)Cc1ccc2ccccc2c1` (stereo not given in full), the composite z-score in test [1] was 0.866; in test [2] it was -0.0855; in [3], 0.119; in [4], -0.438; in test [5], 0.832; in test [6], 0.448. Further, the composite z-score in [8] stood at 0.093; in [9], 0.457. Moreover, the values for the z-score in [7] and in test [10] were 0.169 and 1.06 (inactive), respectively.
For `C=CCNC(=O)[C@H]1[C@@H]2C(=O)O[C@@H](c3ccccc3)[C@@H](c3ccccc3)N2[C@@H](c2ccccc2OCCO)[C@]12C(=O)N(C(=O)OCCOC)c1ccccc12`, the composite z-score worked out at 1.23 in test [1]; 1.22 in test [2]; 0.706 in test [3]; 0.887 in test [4]; 0.465 in test [5]; 0.849 in test [6]. Moreover, the composite z-score in test [8] amounted to 0.583; in test [9] it was 1.07. Besides, the results for the z-score in [7] and in [10] were -0.276 and 0.206 (inactive), respectively.
Consider `C=CCN1C(=O)[C@]2(O[C@H](CCO)[C@@H]([Si](C)(C)c3ccc(OC)cc3)[C@@H]2C)c2ccccc21`, for which the composite z-score in test [1] was 0.0171; in test [2], 0.745; in [3], -0.0378; in test [4], 0.641; in test [5], -0.862; in test [6], -0.14. Moreover, the composite z-score in [8] worked out at 0.058; in test [9] it was 0.134. For the same compound, the results for the z-score in test [7] and in [10] were -1.83 and -0.43 (inactive), respectively.
Turning to `COc1ccc([Si](C)(C)[C@H]2[C@H](CCO)O[C@@]3(C(=O)N(Cc4ccccc4)c4ccc(N(C=O)c5ccccc5)cc43)[C@@H]2C)cc1`, the composite z-score was determined as 0.359 in test [1]; 0.644 in test [2]; 0.274 in [3]; 0.605 in test [4]; 0.919 in test [5]; 0.25 in test [6]. Also, the composite z-score in test [8] is 1.01; in test [9] it was 0.153. In addition, the z-score in test [7] was 0.821; in test [10], 0.457 (inactive).
As to `NCCCC[C@@H]1NC(=O)[C@H]2C[C@@H](C(=O)NCc3ccc(F)cc3)[C@@H](c3cccc(OCCO)c3)N2C1=O`, the composite z-score in [1] came out at 2.48; in test [2] it was 1.23; in [3], 0.0858; in test [4] it was 0.763; in test [5], 1.32; in [6], 1.62. In addition, the figures for the composite z-score in [8] and in test [9] were 1.56 and 0.231, respectively. Further, the z-score in [7] was -1.7; in test [10], -0.434 (inactive).
On to `CCCC=C(CCC)[C@@H](NC(=O)c1ccccc1)c1ccc(C(=O)OC)cc1`, for which the composite z-score in test [1] is 0.877; in test [2], 0.598; in test [3] it was -0.17; in test [4] it was 0.214; in [5] it was 1.06; in test [6], 1.1. Besides, the composite z-score in [8] was 0.439; in [9], -0.0525. For the same compound, the results for the z-score in [7] and in test [10] were -1.71 and 1.5 (inactive), respectively.
As to `Cc1c(NC(=O)/C(C#N)=C/c2ccc(Cl)cc2)c(=O)n(-c2ccccc2)n1C`, the composite z-score in test [1] is 0.753; in test [2] it was 0.8; in test [3], -0.171; in test [4] it was 1.03; in test [5] it was 0.114; in [6] it was 0.627. Further, the composite z-score in test [8] is 0.466; in [9], 0.794. Further, the z-score in test [7] was 1.28; in test [10], -0.304 (inactive).
As for `O=C1O[C@H](c2ccccc2)[C@H](c2ccccc2)N2[C@H]1[C@@H](C(=O)N1CCN(c3ncccn3)CC1)[C@]1(C(=O)Nc3ccccc31)[C@H]2c1ccc(O)cc1`, the composite z-score in [1] was determined as 2.34; in test [2], 1.07; in test [3], 0.759; in [4] it was 0.635; in test [5], 0.889; in test [6], 0.451. In addition, the composite z-score in test [8] was -0.116; in test [9], 0.185. The results for the z-score in test [7] and in test [10] were 0.028 and -1.3 (inactive), respectively.
On to `CC(=O)n1cc(C(O)C2C=CC3C(=O)N(c4ccccc4)C(=O)C3N2Nc2ccccc2F)c2ccccc21` (stereo not given), for which the composite z-score was 1.01 in [1]; 0.726 in test [2]; 0.251 in [3]; 1.02 in [4]; -1.04 in test [5]; -0.89 in test [6]. Further, the results for the composite z-score in test [8] and in test [9] were -0.274 and 0.0832, respectively. The z-score was -1.16 in test [7] and 1.34 (inactive) in test [10].
For `NCCCC[C@@H]1NC(=O)[C@H]2C[C@@H](C(=O)O)[C@@H](c3cccc(OCCO)c3)N2C1=O`, the composite z-score in test [1] came out at 3; in test [2] it was 1.26; in test [3], 0.188; in test [4] it was 0.577; in test [5], 1.41; in [6], 1.69. The composite z-score in [8] came to 1.64; in test [9], 1.44. The results for the z-score in [7] and in test [10] were -1.44 and -1.08 (inactive), respectively.
`O=C1N(Cc2ccccc2)c2ccccc2[C@H]2OC(c3ccc(OCCCO)cc3)=N[C@@]12Cc1ccccc1`: the composite z-score was found to be 2.1 in [1]; 1.19 in test [2]; 0.6 in test [3]; 0.696 in [4]; 1.35 in test [5]; 1.52 in test [6]. The composite z-score in test [8] amounted to 0.584; in test [9], 0.694. The figures for the z-score in test [7] and in test [10] were -1.4 and -2.98 (inactive), respectively.
For the compound `C=CCC(OC(C)=O)[C@@H]1[C@@H](N(Cc2ccc(-c3ccccc3)cc2)C(=O)c2ccc(C)cc2)c2cc(OCCCO)ccc2N1C(=O)c1ccc2ccccc2c1` (stereo not given in full), the composite z-score is -0.722 in test [1]; 0.117 in [2]; -0.161 in [3]; -0.283 in test [4]; 0.576 in test [5]; -0.0502 in test [6]. The composite z-score in [8] stood at 0.297; in test [9], 0.008. Moreover, the figures for the z-score in test [7] and in [10] were 1.68 and -1.9 (inactive), respectively.
Turning to `CC(C)CNC(=O)[C@@H]1c2ccccc2C(=O)N(CC23CC4CC(CC(C4)C2)C3)[C@H]1c1ccc(CO)cc1`, the composite z-score in [1] is 1.94; in [2], 1.14; in test [3], 0.257; in [4], 0.592; in test [5], 0.466; in [6] it was -0.0903. The composite z-score in [8] was determined as 0.366; in test [9], 0.674. Further, the z-score in [7] was 0.47; in [10] it was 1.27 (inactive).
